Our source for the Potency values is PubChem BioAssay AID485297 (National Center for Advancing Translational Sciences (NCATS), 2010).

The whole screen tested about 320,000 compounds, of which about 9,100 (2.8%) were called active. Where a call stands in place of a potency, no number is given. About 3% were inconclusive and are not listed. The sample holds actives, similar compounds and a random draw of the others, so the mix is not that of the screen. Calls follow the shape of the dose curve; as a rule, active = well fitted activation curve with a large enough effect; inconclusive = small, poorly fitted or top-dose-only effect; inactive = no such curve, though single readings can be large or run the other way.
Potency is read from the fitted curve at half-maximal effect.

This test in a line: qHTS Assay for Rab9 Promoter Activators. Also: nearly all actives have a fitted effect of over 60% in size. The following applies: Huh7 Rab9 promoter-luciferase reporter, luminescence, 24 h; series mostly up to 9.22 µM. An outline of the steps:
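Quantitative HTS format; Huh7 Rab9-luciferase reporter cells (1500/well) receive compound 2 h post-plating, incubate 24 h at 37 °C, then get luciferase reagent for 10 min before luminescence reading.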
Consider `O=C(Nc1cc(-c2nc3ncccc3o2)ccc1Cl)c1ccco1`, for which the Potency result was “inactive”.

For the compound `CCc1ccc2oc(-c3ccc(N)cc3)nc2c1`, the Potency is 501 nM (active).

For the compound `CN(C)/C=C/C(=O)c1ccccc1F`, the Potency result is “inactive”.

As to `CC(=O)Nc1cccc(-c2cnc3ccccc3n2)c1`, the Potency was 3980 nM (active).

Take `COc1ccccc1-c1oc2ccccc2c1C#CCCCCO`: the Potency entry was “inactive”.

In the case of `Cc1ccc(C)c(NC(=O)COC(=O)CSc2ccccc2)c1`, the Potency result was “inactive”.

Consider `Cc1c(CNCCc2ccccc2)c(C(=O)O)c(C)n1-c1ccccc1`, for which the Potency result is “inactive”.

Turning to `O=C(NNC(=S)Nc1ccc(Br)cc1Cl)c1ccco1`, the Potency is 2820 nM (active).

On to `O=C(Nc1cccc2cccnc12)c1cccc(Cl)c1`, for which the Potency entry was “inactive”.

In the case of `COc1ccc(S(=O)(=O)N2CCN(C(C)C(=O)Nc3ccc(C(C)C)cc3)CC2)cc1` (configuration not stated), the Potency result was “inactive”.

Consider `O=C(NCC1(N2CCCCC2)CCCCC1)c1ccc(NS(=O)(=O)c2ccc(F)cc2)cc1`, for which the Potency result was “inactive”.

For `Cc1ccccc1-c1nc(C#N)c(NCc2ccco2)o1`, the Potency entry was “inactive”.

As to `CCC1(CC)NC(=O)N(CC(=O)OCC(=O)c2cc(C)c(C)cc2C)C1=O`, the Potency entry was “inactive”.

Turning to `O=C(CNC(=O)c1ccccc1)NCC(=O)OCC(=O)c1ccccc1`, the Potency result is “inactive”.

For the compound `O=C(Nc1ncccc1O)c1ccc(S(=O)(=O)N2CCCCCC2)cc1`, the Potency result is “inactive”.

As to `Cc1ccc(C(=O)OCC(=O)Nc2ccc(Cl)cn2)cc1S(=O)(=O)N1CCOCC1`, the Potency entry was “inactive”.

For `Cn1c(-c2ccc(F)cc2)cc2onc(-c3ccccc3Cl)c2c1=O`, the Potency was 891 nM (active).

As to `CCC(=O)c1cc(F)ccc1OCC(=O)Nc1ccc2c(c1)OCCO2`, the Potency result was “inactive”.

As for `CN(CC(=O)NC(=O)Nc1ccccc1F)Cc1ccccc1`, the Potency entry was “inactive”.

For the compound `Cc1occc1C(=O)Nc1nnc(-c2ccncc2)s1`, the Potency entry is “inactive”.

Regarding `CN(C1CCS(=O)(=O)C1)S(=O)(=O)c1ccc2ccccc2c1` (configuration not stated), the Potency result is “inactive”.

`O=C(CN1C(=O)c2ccccc2S1(=O)=O)N1CCc2ccccc21`: the Potency entry is “inactive”.

As to `O=S(=O)(NCc1ccc2c(c1)OCO2)c1cccc2nsnc12`, the Potency entry is “inactive”.

`Cc1cccc(NC(=O)NC(=S)NC(=O)c2ccccc2)c1`: the Potency result is “inactive”.

`Cc1cc(C(C)(C)C)n2nc(C)c(-c3ccccc3)c2n1`: the Potency result is “inactive”.

As for `CCCc1nc2ccccc2c(=O)n1/N=C/c1ccc(O)c(O)c1`, the Potency entry was “inactive”.

With `O=C(NNC(=O)c1cccc(S(=O)(=O)Nc2ccc(Cl)cc2)c1)c1ccc(=O)[nH]c1`, the Potency entry is “inactive”.

On to `CCCCOC(=O)c1[nH]c(C)c(C(=O)OC)c1C`, for which the Potency was 2820 nM (active).

Take `CN(CC(=O)Nc1ccc(F)c(F)c1F)C(=O)Cn1cnc2c1c(=O)n(C)c(=O)n2C`: the Potency result was “inactive”.

With `O=C(COC(=O)c1ccccc1)c1ccc2c(c1)OCCO2`, the Potency was 631 nM (active).

For the compound `O=C(C1CC(=O)N(C2CCCC2)C1)N1CCN(c2cccc(C(F)(F)F)c2)CC1` (configuration not stated), the Potency result was “inactive”.

Consider `O=c1[nH]c2cccnc2n(CCNc2ncc(C(F)(F)F)cc2Cl)c1=O`, for which the Potency result is “inactive”.

In the case of `O=C(NCCc1nnc2ccc(SCC(=O)N3CCOCC3)nn12)c1ccccc1`, the Potency result is “inactive”.

With `CCO/N=C(/C)c1c(O)cc(-c2ccccc2)n(-c2ccccc2)c1=O`, the Potency result is “inactive”.

In the case of `CC(=NCc1ccco1)c1c(C(F)(F)F)[nH]n(-c2nc3ccccc3s2)c1=O`, the Potency is 2000 nM (active).

In the case of `O=C(N/N=C/c1c(Cl)[nH]c2ccccc12)c1sc2ccccc2c1Cl`, the Potency result is “inactive”.

Take `CC1(C)NC(=O)N(CC(=O)N2CCN(S(=O)(=O)c3ccccc3F)CC2)C1=O`: the Potency result was “inactive”.

Turning to `Cc1cccc(N(C)C(=O)CN2C(=O)COc3ccc(S(=O)(=O)N4CCCCCC4)cc32)c1`, the Potency result was “inactive”.

Take `CN(C(=O)CSc1nnc(-c2ccc(C(C)(C)C)cc2)n1C)C1CCS(=O)(=O)C1` (configuration not stated): the Potency result was “inactive”.

Turning to `COc1ccccc1-c1nn(Cc2ccccc2)cc1C(=O)N1CCN(c2ncccn2)CC1`, the Potency entry was “inactive”.

For `Cc1nc2ccc(NC(=O)C(F)(F)F)cc2o1`, the Potency entry is “inactive”.

As for `O=c1c2cc(-c3ccccc3)sc2nc2n1N=C(c1cccs1)CS2`, the Potency is 1120 nM (active).

For the compound `Cc1ccc(O)c(NC(=O)c2cc(-c3ccco3)on2)c1`, the Potency result is “inactive”.

Consider `O=C(CN1CCN(c2ccccc2O)CC1)NC(=O)NCc1ccccc1`, for which the Potency result was “inactive”.

For the compound `Cc1ccc(-n2c(C)cc(/C=C(\C#N)C(=O)NCC3CCCO3)c2C)cc1` (configuration not stated), the Potency is 3980 nM (active).

As for `CCN(CC)S(=O)(=O)c1cc(C(=O)Nc2cc(S(=O)(=O)N3CCOCC3)ccc2N2CCCC2)ccc1F`, the Potency result was “inactive”.

Consider `Nc1ccc(N=Nc2ccccc2Cl)c(N)n1`, for which the Potency is 2820 nM (active).

For the compound `O=C(NCCCN1CCOCC1)c1cc2c(s1)CCC2`, the Potency result was “inactive”.

As for `COc1ccc(OCCCC(=O)Nc2cccc(S(=O)(=O)N3CCCCCC3)c2)cc1`, the Potency result is “inactive”.

As for `CC(=O)Nc1ccc(S(=O)(=O)N2CCn3cccc3C2C)cc1` (configuration not stated), the Potency result was “inactive”.

Consider `CCN(CC(=O)Nc1ccc(NC(C)=O)cc1)C(=O)CSC(=S)N1CCCC1`, for which the Potency result was “inactive”.

For the compound `O=C(CN(CC1CCCO1)C(=O)CNS(=O)(=O)c1ccc(F)cc1)NCc1ccco1` (configuration not stated), the Potency entry is “inactive”.

In the case of `Cn1ccc(NC(=O)Nc2ccc(Cl)cc2)n1`, the Potency entry was “inactive”.

Take `CN(C)c1nc(=Nc2cccc(Cl)c2)ss1`: the Potency result is “inactive”.

As to `O=C(NCC(=O)N1CCN(c2ccccc2F)CC1)c1cccs1`, the Potency result was “inactive”.

Consider `O=C(Nc1cccnc1)c1noc2c1CCCCC2`, for which the Potency was 1580 nM (active).

As to `COc1ccc2oc(-c3cccc(NC(=O)CSc4ccc(Cl)cc4)c3)nc2c1`, the Potency is 3550 nM (active).

In the case of `O=C(COC(=O)CCCN1C(=O)c2cccc3cccc(c23)C1=O)NC1CCS(=O)(=O)C1` (configuration not stated), the Potency result is “inactive”.

`O=C(NCCc1csc(-c2ccccc2)n1)c1ccccc1F`: the Potency entry is “inactive”.

Consider `Cc1ccc(O)c(CNc2nc3ccccc3[nH]2)c1`, for which the Potency result was “inactive”.

Turning to `COc1cccc(-c2nc3cc(C)ccc3o2)c1`, the Potency was 3980 nM (active).

On to `N/C(=N\OC(=O)c1ccc([N+](=O)[O-])cc1)c1ccccn1`, for which the Potency is 316 nM (active).

As to `Cc1ccc(S(=O)(=O)N2CCCCC2)cc1NC(=O)c1cccnc1`, the Potency entry is “inactive”.

With `CCOC(=O)CSc1nnc(-c2ccncc2)o1`, the Potency result is “inactive”.

For `O=C(O[C@H]1[C@H](Cc2ccccc2)NS(=O)(=O)[C@H]2C[C@@H]3C=C[C@]12O3)c1ccc([N+](=O)[O-])cc1`, the Potency result is “inactive”.

On to `c1ccc(CN=C2Nc3ccccc3CS2)nc1`, for which the Potency is 891 nM (active).

With `Cc1cccc(CSc2nnc(NC(=O)CSc3nnc(C)s3)s2)c1`, the Potency result was “inactive”.

`COc1ccc(C2Nc3ccccc3C(=O)N2c2ccc(Cl)cc2)cc1Cn1cc([N+](=O)[O-])cn1` (configuration not stated): the Potency was 2000 nM (active).

Take `COc1ccc(NC(=O)CN(C)C(=O)c2cc(C3CC3)nn2-c2ccccc2)cc1`: the Potency entry was “inactive”.

`O=C(CSc1ccccc1)Nc1cccc(S(=O)(=O)N2CCOCC2)c1`: the Potency result was “inactive”.

In the case of `CC(C)(Oc1ccc(Cl)cc1)C(=O)OCC(=O)NCCc1ccc(S(N)(=O)=O)cc1`, the Potency result was “inactive”.

For `Brc1ccccc1/C=N/Nc1nc2ccccc2o1`, the Potency is 2820 nM (active).

On to `Cc1nc2cc(NC(=O)NC3CC3)ccc2n1C`, for which the Potency result is “inactive”.

`CCCN(CC(=O)NC(=O)NC1CCCCC1)CC(=O)Nc1cc(Cl)ccc1Cl`: the Potency result was “inactive”.

As for `COc1ccc(CNC(=O)COC(=O)c2ccc(C)c(S(=O)(=O)N3CCOCC3)c2)cc1OC`, the Potency entry is “inactive”.

As to `CN(C(=O)CSc1nnc(C2CC2)n1C)C1CCCc2ccccc21` (configuration not stated), the Potency result is “inactive”.

`CCSc1ccccc1C(=O)Nc1ccc2c(c1)OCO2`: the Potency result is “inactive”.

As for `COc1nc(-c2ccc(Cl)cc2)ccc1-c1noc(-c2cccs2)n1`, the Potency result is “inactive”.

For `O=[N+]([O-])c1cc(Br)c(O)c(/C=N/Nc2nc3ccccc3s2)c1`, the Potency result was “inactive”.

Consider `COCCn1c(C)cc(C(=O)CSc2nnc(C3CC3)n2C2CC2)c1C`, for which the Potency result is “inactive”.

Consider `COc1ccccc1OCCNC(=O)C(CCSC)NC(=O)COc1ccccc1` (configuration not stated), for which the Potency entry is “inactive”.

For `COc1ccc(CNC(=O)c2ccc3oc(C(C)C)nc3c2)cc1`, the Potency was 2820 nM (active).

Consider `COc1ccc(S(=O)(=O)N2CCOCC2)cc1NC(=O)Cc1c(F)cccc1Cl`, for which the Potency entry was “inactive”.

Regarding `O=C(c1ccc(F)cc1)N1CCC(n2nnc3ccccc32)CC1`, the Potency is 1120 nM (active).

As to `CSc1ccc(C#N)cc1NC(=O)c1cccc(Cl)c1`, the Potency result is “inactive”.

As for `CC(C)C(=O)NCc1cc(-c2ccc(Cl)cc2)no1`, the Potency entry is “inactive”.

Regarding `CN(CC(=O)Nc1ccc(Cl)cc1)C(=O)c1ccc(COc2ccccc2)cc1`, the Potency entry was “inactive”.

As to `Cc1cc(-c2n[nH]c(=S)n2/N=C/C(Br)=C/c2ccccc2)n[nH]1`, the Potency entry is “inactive”.

Regarding `COC(=O)c1ccc(/C=N\n2c(C)nnc2C)cc1`, the Potency result was “inactive”.

As for `COc1ccc(C)cc1N(C(=O)Cn1nnc(-c2ccc(C)o2)n1)C(C(=O)NC1CCCC1)c1ccncc1` (configuration not stated), the Potency result was “inactive”.

Take `Cc1ccc(Oc2cnn(-c3ccccc3)c(=O)c2Br)cc1`: the Potency result is “inactive”.

For the compound `Cc1occc1-c1nnc(SCC(=O)NC2CCCCC2)o1`, the Potency result is “inactive”.

Turning to `Cc1ccc(-c2nc(C#N)c(NCCCn3ccnc3)o2)cc1`, the Potency was 3980 nM (active).

Turning to `COc1ccc(C2/C(=C(/O)c3ccccc3)C(=O)C(=O)N2C)c(OC)c1` (configuration not stated), the Potency entry was “inactive”.

`COc1ccccc1C(CNC(=O)c1cccc(S(=O)(=O)Nc2ccc(F)cc2)c1)N(C)C` (configuration not stated): the Potency entry is “inactive”.

Consider `CCOC(=O)N1CCN(Cc2nc(N)nc(Nc3ccc(C)cc3)n2)CC1`, for which the Potency result was “inactive”.

For the compound `O=C(/C=C/c1cnc2ccccc2n1)NC1CCCCCC1`, the Potency is 3160 nM (active).

With `O=C(Nc1cccnc1Cl)c1cc(-c2ccccc2O)on1`, the Potency entry was “inactive”.

As to `CCN(CC)S(=O)(=O)c1ccc(-c2cn3ccc(C)cc3n2)cc1`, the Potency is 2240 nM (active).

For the compound `CC(=O)NS(=O)(=O)c1ccc(NC(=O)C2C3C=CC(C3)C2C(=O)O)cc1` (configuration not stated), the Potency entry is “inactive”.

Take `O=C(CNC(=O)C(c1ccccc1)c1ccccc1)N/N=C\c1ccc2c(c1)OCO2`: the Potency entry was “inactive”.

As to `Cc1cc(C(F)(F)F)nn1-c1nc(-c2ccco2)cc(C(F)(F)F)n1`, the Potency result is “inactive”.

As for `COC(=O)CNS(=O)(=O)c1ccc(OC)cc1`, the Potency entry is “inactive”.

In the case of `COc1ccc(/C=N\NC(=O)c2sc(N)nc2C)cc1OC`, the Potency entry is “inactive”.

On to `CCCc1ccc(OCCNC(=O)c2ccco2)cc1`, for which the Potency entry is “inactive”.

As for `Cc1csc(NC(=O)C2=COCCO2)n1`, the Potency was 3550 nM (active).

`COc1ccc([N+](=O)[O-])cc1-c1nc2ccccc2nc1-c1ccccc1`: the Potency result was “inactive”.
